This passage reports log2 fold change results from the supplement of paper PMC10849652.

The full data set covers some 8,800 targets. This sample favours those with a hit. About 0.5% of all pairs of compound and target were hits.

Chain of UniProt Q9NY27 (Q9NY27 whole entry, looked up): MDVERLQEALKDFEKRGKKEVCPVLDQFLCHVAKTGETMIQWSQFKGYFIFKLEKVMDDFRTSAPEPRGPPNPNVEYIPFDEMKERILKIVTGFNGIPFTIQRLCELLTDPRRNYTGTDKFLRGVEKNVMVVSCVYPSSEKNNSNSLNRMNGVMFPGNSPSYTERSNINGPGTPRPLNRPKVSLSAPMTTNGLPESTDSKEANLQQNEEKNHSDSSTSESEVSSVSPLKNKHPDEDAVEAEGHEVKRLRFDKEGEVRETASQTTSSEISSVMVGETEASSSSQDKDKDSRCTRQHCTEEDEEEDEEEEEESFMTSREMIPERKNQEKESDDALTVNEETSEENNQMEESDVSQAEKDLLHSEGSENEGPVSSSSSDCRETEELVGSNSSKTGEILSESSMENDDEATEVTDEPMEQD
Chain of UniProt Q16512 (Q16512 whole entry, looked up): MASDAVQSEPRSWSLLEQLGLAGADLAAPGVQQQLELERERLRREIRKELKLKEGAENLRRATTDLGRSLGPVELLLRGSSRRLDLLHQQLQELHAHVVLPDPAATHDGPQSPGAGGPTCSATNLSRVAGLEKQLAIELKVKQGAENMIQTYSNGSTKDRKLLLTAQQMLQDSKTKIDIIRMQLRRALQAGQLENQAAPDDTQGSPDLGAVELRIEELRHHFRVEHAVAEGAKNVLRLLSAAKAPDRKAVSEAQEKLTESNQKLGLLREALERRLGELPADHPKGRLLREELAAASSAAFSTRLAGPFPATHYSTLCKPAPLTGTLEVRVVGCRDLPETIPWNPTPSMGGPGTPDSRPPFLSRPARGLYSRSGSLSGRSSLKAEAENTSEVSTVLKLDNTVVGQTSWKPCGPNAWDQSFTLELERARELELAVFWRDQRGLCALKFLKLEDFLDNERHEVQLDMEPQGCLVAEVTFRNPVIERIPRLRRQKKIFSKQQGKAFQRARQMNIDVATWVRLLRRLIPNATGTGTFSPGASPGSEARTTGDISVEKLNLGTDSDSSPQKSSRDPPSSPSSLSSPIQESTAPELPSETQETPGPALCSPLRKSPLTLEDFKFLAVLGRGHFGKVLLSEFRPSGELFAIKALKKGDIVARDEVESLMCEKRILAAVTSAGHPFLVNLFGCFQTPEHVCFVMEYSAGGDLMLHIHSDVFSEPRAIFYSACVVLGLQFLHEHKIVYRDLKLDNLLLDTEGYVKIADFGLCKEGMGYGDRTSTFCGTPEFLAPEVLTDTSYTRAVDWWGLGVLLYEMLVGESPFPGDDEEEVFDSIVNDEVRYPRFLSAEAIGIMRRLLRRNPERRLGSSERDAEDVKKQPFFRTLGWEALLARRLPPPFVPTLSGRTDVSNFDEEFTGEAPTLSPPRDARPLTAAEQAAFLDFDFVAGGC
Chain of UniProt Q8N8N7 (Q8N8N7 whole entry, looked up): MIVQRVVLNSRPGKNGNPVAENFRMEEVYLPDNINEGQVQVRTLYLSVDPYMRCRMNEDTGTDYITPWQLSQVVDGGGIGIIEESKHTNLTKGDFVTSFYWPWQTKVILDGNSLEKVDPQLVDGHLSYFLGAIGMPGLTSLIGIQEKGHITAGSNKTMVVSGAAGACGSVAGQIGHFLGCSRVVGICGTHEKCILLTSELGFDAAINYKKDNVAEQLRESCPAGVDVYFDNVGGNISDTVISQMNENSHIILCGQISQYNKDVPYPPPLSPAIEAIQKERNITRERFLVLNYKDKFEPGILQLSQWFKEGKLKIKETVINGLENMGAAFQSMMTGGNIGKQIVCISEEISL
Chain of UniProt Q9NXJ5 (Q9NXJ5 whole entry, looked up): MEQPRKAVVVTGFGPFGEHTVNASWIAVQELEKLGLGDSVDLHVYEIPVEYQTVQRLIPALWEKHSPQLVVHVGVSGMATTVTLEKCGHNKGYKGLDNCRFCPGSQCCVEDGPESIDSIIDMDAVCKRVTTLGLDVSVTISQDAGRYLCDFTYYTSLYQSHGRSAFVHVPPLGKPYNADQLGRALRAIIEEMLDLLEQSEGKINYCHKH
Chain of UniProt P15735 (P15735 whole entry, looked up): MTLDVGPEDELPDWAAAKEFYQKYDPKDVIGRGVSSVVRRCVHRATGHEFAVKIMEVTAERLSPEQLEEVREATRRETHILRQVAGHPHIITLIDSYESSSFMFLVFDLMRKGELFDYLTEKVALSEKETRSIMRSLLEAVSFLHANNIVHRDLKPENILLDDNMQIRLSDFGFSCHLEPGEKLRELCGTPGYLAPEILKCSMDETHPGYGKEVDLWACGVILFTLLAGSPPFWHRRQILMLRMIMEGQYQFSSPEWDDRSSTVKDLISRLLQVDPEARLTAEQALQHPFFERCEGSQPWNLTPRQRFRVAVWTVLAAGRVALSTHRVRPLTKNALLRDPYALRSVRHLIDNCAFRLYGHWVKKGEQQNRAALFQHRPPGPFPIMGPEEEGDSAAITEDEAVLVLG
Chain of UniProt O00408 (O00408 whole entry, looked up): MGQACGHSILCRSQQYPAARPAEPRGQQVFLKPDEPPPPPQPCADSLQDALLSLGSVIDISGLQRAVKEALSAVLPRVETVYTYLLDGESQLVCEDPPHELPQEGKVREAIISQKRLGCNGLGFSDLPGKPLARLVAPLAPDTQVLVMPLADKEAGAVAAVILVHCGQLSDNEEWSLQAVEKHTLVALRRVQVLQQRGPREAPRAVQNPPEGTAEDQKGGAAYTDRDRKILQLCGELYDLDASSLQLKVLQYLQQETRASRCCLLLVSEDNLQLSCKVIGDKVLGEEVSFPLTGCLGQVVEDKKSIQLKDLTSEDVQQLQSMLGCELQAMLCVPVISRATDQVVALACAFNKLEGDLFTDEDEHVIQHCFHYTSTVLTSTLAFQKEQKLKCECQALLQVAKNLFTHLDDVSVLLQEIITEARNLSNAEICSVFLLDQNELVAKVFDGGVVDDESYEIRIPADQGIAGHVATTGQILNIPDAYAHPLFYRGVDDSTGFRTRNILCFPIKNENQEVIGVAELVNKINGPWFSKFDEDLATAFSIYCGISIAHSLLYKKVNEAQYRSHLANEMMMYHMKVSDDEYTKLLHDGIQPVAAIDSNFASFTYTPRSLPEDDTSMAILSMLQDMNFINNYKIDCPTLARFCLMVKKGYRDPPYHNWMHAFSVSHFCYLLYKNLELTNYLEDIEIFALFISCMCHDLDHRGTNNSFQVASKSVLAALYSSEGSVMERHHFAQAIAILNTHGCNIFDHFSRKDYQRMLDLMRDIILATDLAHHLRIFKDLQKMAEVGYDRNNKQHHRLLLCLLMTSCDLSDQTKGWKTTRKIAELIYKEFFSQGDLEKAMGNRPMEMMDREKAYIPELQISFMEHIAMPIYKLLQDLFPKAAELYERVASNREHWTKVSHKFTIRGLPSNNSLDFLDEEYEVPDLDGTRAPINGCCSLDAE
Chain of UniProt Q8NA72 (Q8NA72 whole entry, looked up): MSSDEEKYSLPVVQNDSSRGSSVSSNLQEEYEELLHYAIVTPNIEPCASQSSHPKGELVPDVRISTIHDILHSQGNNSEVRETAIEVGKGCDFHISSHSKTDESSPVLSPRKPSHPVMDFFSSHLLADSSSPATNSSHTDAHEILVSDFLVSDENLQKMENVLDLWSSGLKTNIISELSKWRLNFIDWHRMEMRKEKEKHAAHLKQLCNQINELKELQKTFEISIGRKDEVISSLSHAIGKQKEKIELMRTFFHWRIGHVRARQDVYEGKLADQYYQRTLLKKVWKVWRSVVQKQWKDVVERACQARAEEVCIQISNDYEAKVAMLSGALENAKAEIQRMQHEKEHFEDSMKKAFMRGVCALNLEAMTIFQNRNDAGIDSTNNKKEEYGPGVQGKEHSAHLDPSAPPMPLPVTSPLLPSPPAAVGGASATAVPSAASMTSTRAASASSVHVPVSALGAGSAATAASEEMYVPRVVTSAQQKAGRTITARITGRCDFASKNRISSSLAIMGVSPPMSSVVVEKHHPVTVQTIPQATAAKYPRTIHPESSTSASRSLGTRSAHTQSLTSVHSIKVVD
Chain of UniProt Q96C36 (Q96C36 whole entry, looked up): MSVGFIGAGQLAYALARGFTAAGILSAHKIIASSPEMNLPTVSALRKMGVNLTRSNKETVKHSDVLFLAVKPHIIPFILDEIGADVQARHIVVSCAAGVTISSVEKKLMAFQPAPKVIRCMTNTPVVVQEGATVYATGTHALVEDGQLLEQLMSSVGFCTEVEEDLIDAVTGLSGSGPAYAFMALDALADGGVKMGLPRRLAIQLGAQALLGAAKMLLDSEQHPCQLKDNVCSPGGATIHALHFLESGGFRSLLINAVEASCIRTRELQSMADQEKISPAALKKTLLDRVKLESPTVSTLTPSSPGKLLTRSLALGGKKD
Chain of UniProt P18031 (P18031 whole entry, looked up): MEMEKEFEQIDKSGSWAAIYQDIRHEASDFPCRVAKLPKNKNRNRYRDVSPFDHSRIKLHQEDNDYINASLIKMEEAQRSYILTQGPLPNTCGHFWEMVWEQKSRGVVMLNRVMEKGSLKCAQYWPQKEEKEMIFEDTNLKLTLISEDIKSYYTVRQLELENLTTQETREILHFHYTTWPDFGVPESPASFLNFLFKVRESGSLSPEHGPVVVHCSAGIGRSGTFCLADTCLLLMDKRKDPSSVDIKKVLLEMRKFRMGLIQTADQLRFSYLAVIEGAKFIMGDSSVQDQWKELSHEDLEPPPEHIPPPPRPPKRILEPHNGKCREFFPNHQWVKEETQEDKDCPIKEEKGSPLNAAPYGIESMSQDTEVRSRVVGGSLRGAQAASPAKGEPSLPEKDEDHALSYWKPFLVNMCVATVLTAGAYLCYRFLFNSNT
Chain of UniProt Q9BRX2 (Q9BRX2 whole entry, looked up): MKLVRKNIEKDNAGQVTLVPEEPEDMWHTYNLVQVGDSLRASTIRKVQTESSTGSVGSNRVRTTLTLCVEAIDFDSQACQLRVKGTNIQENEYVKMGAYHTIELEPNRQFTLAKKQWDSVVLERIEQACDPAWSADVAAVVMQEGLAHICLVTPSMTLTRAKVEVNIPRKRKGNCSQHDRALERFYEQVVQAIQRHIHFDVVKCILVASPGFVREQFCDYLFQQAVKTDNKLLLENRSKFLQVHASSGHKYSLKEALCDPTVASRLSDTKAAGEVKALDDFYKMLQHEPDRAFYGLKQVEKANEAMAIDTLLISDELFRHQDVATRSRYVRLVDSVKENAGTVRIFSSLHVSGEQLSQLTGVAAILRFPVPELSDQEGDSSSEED

Compound in one assay: COC(=O)N[C@@H](C)CNc1nccc(-c2cn(C(C)C)nc2-c2cc(Cl)cc(NS(C)(=O)=O)c2F)n1 [encorafenib]
The experiment in a line: log2 fold change, soluble protein after heating vs DMSO (PISA); higher = thermal stabilisation; K562 lysate, 10 uM; active = over 0.2 and 3.5 SD of the protein, either way, in both replicates (recomputed). A digest of the protocol: (§1)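 To prepare the extract, K562 pellets were dounce-homogenised in PBS pH 7.4 with 1 mM MgCl2, giving crude material at 1 mg/mL protein. This was treated with 10 μM compound for 30 min, then heated in aliquots for 3 min over 48°C-58°C before pooling and addition of NP-40 to 0.5% at 4°C. Centrifugation at 21,000xg for 90 min left soluble protein in the supernatant, which TMTpro 16plex LC-MS/MS quantified with equalised channel sums. Results are log-two fold changes in thermal stability compared with solvent controls, from duplicates.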
As to PDCD10 (UniProt Q9BUL8), the log2 fold change is -0.019 (inactive).

For the target PGPEP1 (UniProt Q9NXJ5), the log2 fold change was 0.02 (inactive).

Take PRIM1 (UniProt P49642): the log2 fold change is 0.052 (inactive).

Take PPP1R8 (UniProt Q12972): the log2 fold change was 0.028 (inactive).

For PELO (UniProt Q9BRX2), the log2 fold change is 0.056 (inactive).

PDCD6IP isoform 2 (UniProt Q8WUM4): the log2 fold change is -0.01 (inactive).

Regarding PTGES2 (UniProt Q9H7Z7), the log2 fold change is -0.127 (inactive).

For the target PYURF (UniProt Q96I23), the log2 fold change is 0.113 (inactive).

PMPCA (UniProt Q10713): the log2 fold change was 0.001 (inactive).

In the case of POLA1 (UniProt P09884), the log2 fold change is 0.022 (inactive).

As for PHKG2 (UniProt P15735), the log2 fold change is -0.039 (inactive).

For the target PRKACB isoform 2 (UniProt P22694), the log2 fold change was -0.018 (inactive).

With POLB (UniProt P06746), the log2 fold change was 0.045 (inactive).

Take PTPN1 (UniProt P18031): the log2 fold change is -0.003 (inactive).

Turning to PRPH isoform 2 (UniProt P41219), the log2 fold change was -0.023 (inactive).

Turning to PKN1 isoform 2 (UniProt Q16512), the log2 fold change was 0.075 (inactive).

As to PPP4R2 (UniProt Q9NY27), the log2 fold change was 0.025 (inactive).

Regarding PEF1 (UniProt Q9UBV8), the log2 fold change was 0.039 (inactive).

For the target PXMP4 (UniProt Q9Y6I8), the log2 fold change was 0.033 (inactive).

With POLR3E (UniProt Q9NVU0), the log2 fold change is 0.004 (inactive).

For PRKRA (UniProt O75569), the log2 fold change is -0.001 (inactive).

Take PTK2 (UniProt Q05397): the log2 fold change was -0.057 (inactive).

PLIN2 (UniProt Q99541): the log2 fold change was 0.061 (inactive).

With PHACTR4 isoform 2 (UniProt Q8IZ21), the log2 fold change was -0.01 (inactive).

Consider PTGR2 (UniProt Q8N8N7), for which the log2 fold change was -0.043 (inactive).

As for PRMT5 (UniProt O14744), the log2 fold change was -0.015 (inactive).

For PCYT1B (UniProt Q9Y5K3), the log2 fold change is 0.047 (inactive).

On to POC5 (UniProt Q8NA72), for which the log2 fold change was 0 (inactive).

Turning to PFKP (UniProt Q01813), the log2 fold change was -0.041 (inactive).

Regarding PDF (UniProt Q9HBH1), the log2 fold change was 0.028 (inactive).

PYCR2 (UniProt Q96C36): the log2 fold change is -0.005 (inactive).

Consider PDE2A (UniProt O00408), for which the log2 fold change was 0.11 (inactive).

As to PRKACA (UniProt P17612), the log2 fold change was -0.052 (inactive).

In the case of PTPN2 (UniProt P17706), the log2 fold change is -0.035 (inactive).

For the target PPFIA2 (UniProt O75334), the log2 fold change was -0.082 (inactive).

As to PTP4A1 (UniProt Q93096), the log2 fold change was 0.006 (inactive).

Consider PDXDC1 (UniProt Q6P996), for which the log2 fold change is 0.058 (inactive).

In the case of PRKCSH isoform 2 (UniProt P14314), the log2 fold change is 0.039 (inactive).

As for POLD3 (UniProt Q15054), the log2 fold change is 0.021 (inactive).

Compound in another assay: COC(=O)[C@H](CCSC)NC(=O)C1=C(C=C(C=C1)NC[C@H](CS)N)C2=CC=CC=C2
The description is as above. An outline of the steps:
as §1
On to PDCD10 (UniProt Q9BUL8), for which the log2 fold change was 0.034 (inactive).

For PGPEP1 (UniProt Q9NXJ5), the log2 fold change was 0.057 (inactive).

Regarding PRIM1 (UniProt P49642), the log2 fold change was 0.041 (inactive).

Consider PPP1R8 (UniProt Q12972), for which the log2 fold change is -0.049 (inactive).

For PELO (UniProt Q9BRX2), the log2 fold change is 0.084 (inactive).

PDCD6IP isoform 2 (UniProt Q8WUM4): the log2 fold change is 0.188 (inactive).

On to PTGES2 (UniProt Q9H7Z7), for which the log2 fold change was 0.098 (inactive).

On to PYURF (UniProt Q96I23), for which the log2 fold change is 0.027 (inactive).

Consider PMPCA (UniProt Q10713), for which the log2 fold change was 0.04 (inactive).

On to POLA1 (UniProt P09884), for which the log2 fold change was 0.061 (inactive).

Turning to PHKG2 (UniProt P15735), the log2 fold change was 0.056 (inactive).

As to PRKACB isoform 2 (UniProt P22694), the log2 fold change is -0.05 (inactive).

For the target POLB (UniProt P06746), the log2 fold change is 0.086 (inactive).

Turning to PTPN1 (UniProt P18031), the log2 fold change is 0.014 (inactive).

For the target PRPH isoform 2 (UniProt P41219), the log2 fold change was -0.178 (inactive).

For the target PKN1 isoform 2 (UniProt Q16512), the log2 fold change was 0.116 (inactive).

For the target PPP4R2 (UniProt Q9NY27), the log2 fold change was -0.014 (inactive).

As to PEF1 (UniProt Q9UBV8), the log2 fold change is -0.034 (inactive).

In the case of PXMP4 (UniProt Q9Y6I8), the log2 fold change was 0.092 (inactive).

In the case of POLR3E (UniProt Q9NVU0), the log2 fold change was 0.104 (inactive).

As for PRKRA (UniProt O75569), the log2 fold change is 0.146 (inactive).

Consider PTK2 (UniProt Q05397), for which the log2 fold change is -0.126 (inactive).

As for PLIN2 (UniProt Q99541), the log2 fold change was -0.107 (inactive).

As for PHACTR4 isoform 2 (UniProt Q8IZ21), the log2 fold change is -0.016 (inactive).

On to PTGR2 (UniProt Q8N8N7), for which the log2 fold change was 0.694 (active).

Take PRMT5 (UniProt O14744): the log2 fold change is -0.099 (inactive).

Regarding PCYT1B (UniProt Q9Y5K3), the log2 fold change was -0.025 (inactive).

On to POC5 (UniProt Q8NA72), for which the log2 fold change was -0.048 (inactive).

With PFKP (UniProt Q01813), the log2 fold change was -0.001 (inactive).

As for PDF (UniProt Q9HBH1), the log2 fold change was -0.293 (active).

With PYCR2 (UniProt Q96C36), the log2 fold change is -0.038 (inactive).

In the case of PDE2A (UniProt O00408), the log2 fold change was -0.019 (inactive).

Consider PRKACA (UniProt P17612), for which the log2 fold change is -0.059 (inactive).

For PTPN2 (UniProt P17706), the log2 fold change was 0.053 (inactive).

For PPFIA2 (UniProt O75334), the log2 fold change was -0.029 (inactive).

With PTP4A1 (UniProt Q93096), the log2 fold change was -0.006 (inactive).

Turning to PDXDC1 (UniProt Q6P996), the log2 fold change was 0.085 (inactive).

On to PRKCSH isoform 2 (UniProt P14314), for which the log2 fold change was -0.013 (inactive).

With POLD3 (UniProt Q15054), the log2 fold change is 0.048 (inactive).
